# Source: PubChem BioAssay (NCATS)
# Several values for one entry are separate records, joined by “and”; a condition that tells them apart may be missing. Equal values may be shown once. Inconclusive results are not listed. Activity calls are given as the source filed them. Unless noted, calls come from the whole dose curve; as a rule, active = well fitted curve in the direction sought with a large enough effect; inconclusive = small, poorly fitted or top-dose-only effect, or another doubt; inactive = no such curve, though single readings can be large; an effect the other way counts as inactive or inconclusive.
# Columns and labels:
# [1] = target: Cytochrome P450 2D6 (Homo sapiens) (UniProt P10635); experiment: Cytochrome P450 family 2 subfamily D member 6 (CYP2D6) small molecule antagonists: luciferase biochemical (cell-free) qHTS assay (AID 1645840; active = well fitted curve in the direction sought with a large enough effect in the repeat runs; an effect the other way counts as inactive or inconclusive; note: nearly all actives have a fitted effect of over 55% in size; note: potency is the fitted concentration of half-maximal effect; for activity change, negative = inhibition: % is set by controls: 0 for no effect and ±100 for the full control effect)
# Procedure, shortened: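 P450-Glo luminescent screen: recombinant CYP2D6 enzyme–proluciferin substrate mix preincubated with compound 10 min at room temperature, then NADPH regeneration added for 1 h at room temperature. Detection reagent added for 20 min; luciferin light read as relative luminescence units.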
# [2] = target: Cytochrome P450 2C9 (Homo sapiens) (UniProt P11712); experiment: Cytochrome P450 family 2 subfamily C member 9 (CYP2C9) small molecule antagonists: luciferase biochemical (cell-free) qHTS assay (AID 1645842; active = well fitted curve in the direction sought with a large enough effect in the repeat runs; an effect the other way counts as inactive or inconclusive; note: nearly all actives have a fitted effect of over 55% in size; note: potency is the fitted concentration of half-maximal effect; for activity change, negative = inhibition: % is set by controls: 0 for no effect and ±100 for the full control effect)
# Procedure, shortened: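 Luminescence, after 20 min with luciferin detection reagent, reflected CYP2C9 turnover during a 1 h NADPH-driven reaction at 37C. Enzyme-substrate mix contained 0.4% bovine serum albumin and was preincubated with compound 10 min at room temperature.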
# [3] = Primary qHTS for inhibitors of nuclear receptor binding SET domain protein 2 (NSD2) in an isogenic RCH-ACV NSD2 p.E1099K mutant (9B) (AID 1645876); note: nearly all actives have a fitted effect of over 70% in size; note: potency is the fitted concentration of half-maximal effect
# [4] = Primary qHTS for inhibitors of nuclear receptor binding SET domain protein 2 (NSD2) in an RCH-ACV wild type WT cells (2C) (AID 1645877); note: nearly all actives have a fitted effect of over 70% in size; note: potency is the fitted concentration of half-maximal effect
# [5] = Primary qHTS for small molecule stabilizers of the endoplasmic reticulum resident proteome: Secreted ER Calcium Modulated Protein (SERCaMP) assay (AID 1508630); note: % is set by controls: 0 for no effect and ±100 for the full control effect
# Procedure, shortened: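 GLuc-SERCaMP-expressing SH-SY5Y cells, pretreated 16 h with compound, are challenged with thapsigargin to empty ER calcium stores; after 4 h, coelenterazine is added directly to the medium and luminescence is imaged.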
# [6] = target: N-terminal Xaa-Pro-Lys N-methyltransferase 1 (Homo sapiens) (UniProt Q9BV86); experiment: Confirmatory qHTS for Inhibitors of N-terminal methyltransferase 1 (NTMT1): MTaseGlo Assay (AID 1645874); note: potency is the fitted concentration of half-maximal effect; nearly all actives have a fitted effect of over 65% in size
# Procedure, shortened: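 Preincubation of NTMT1 (125 nM) plus SAM (100 uM) with test compounds lasted 15 min; methylation of 1 uM SPKRIA then proceeded 30 min in the dark at room temperature. Luciferase signal reported SAH produced.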
# [7] = target: Catechol O-methyltransferase (Homo sapiens) (UniProt P21964); experiment: Confirmatory Screen for Target Class Profiling of Small Molecule Inhibitors of Methyltransferases (AID 1745852; calls by dose curve; note: potency is the fitted concentration of half-maximal effect); conditions: MTase-Glo luminescence, SAH detection, recombinant enzyme; measured here: COMT max response; stronger effect = lower value
# [8] = target: Guanidinoacetate N-methyltransferase (Homo sapiens) (UniProt Q14353); experiment: as above; conditions: MTase-Glo luminescence, SAH detection, recombinant enzyme; activity change, negative = inhibition: at 57.3 µM (top of the series) unless noted
# Sequence of Cytochrome P450 2C9 (Homo sapiens) (P11712 whole entry, looked up): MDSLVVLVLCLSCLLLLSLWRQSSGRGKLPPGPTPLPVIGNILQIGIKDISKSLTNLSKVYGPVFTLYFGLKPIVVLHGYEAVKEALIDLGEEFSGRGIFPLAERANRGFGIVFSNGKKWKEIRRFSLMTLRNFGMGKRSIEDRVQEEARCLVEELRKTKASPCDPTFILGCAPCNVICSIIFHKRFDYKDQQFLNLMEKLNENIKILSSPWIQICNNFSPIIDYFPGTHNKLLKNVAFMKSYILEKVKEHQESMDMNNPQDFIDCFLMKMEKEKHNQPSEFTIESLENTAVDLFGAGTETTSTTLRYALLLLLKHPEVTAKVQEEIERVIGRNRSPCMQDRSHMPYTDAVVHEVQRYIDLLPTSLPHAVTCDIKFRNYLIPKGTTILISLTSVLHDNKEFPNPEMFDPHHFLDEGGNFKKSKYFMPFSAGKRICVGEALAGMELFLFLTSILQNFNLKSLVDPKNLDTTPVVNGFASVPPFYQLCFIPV
# Sequence of Cytochrome P450 2D6 (Homo sapiens) (P10635 whole entry, looked up): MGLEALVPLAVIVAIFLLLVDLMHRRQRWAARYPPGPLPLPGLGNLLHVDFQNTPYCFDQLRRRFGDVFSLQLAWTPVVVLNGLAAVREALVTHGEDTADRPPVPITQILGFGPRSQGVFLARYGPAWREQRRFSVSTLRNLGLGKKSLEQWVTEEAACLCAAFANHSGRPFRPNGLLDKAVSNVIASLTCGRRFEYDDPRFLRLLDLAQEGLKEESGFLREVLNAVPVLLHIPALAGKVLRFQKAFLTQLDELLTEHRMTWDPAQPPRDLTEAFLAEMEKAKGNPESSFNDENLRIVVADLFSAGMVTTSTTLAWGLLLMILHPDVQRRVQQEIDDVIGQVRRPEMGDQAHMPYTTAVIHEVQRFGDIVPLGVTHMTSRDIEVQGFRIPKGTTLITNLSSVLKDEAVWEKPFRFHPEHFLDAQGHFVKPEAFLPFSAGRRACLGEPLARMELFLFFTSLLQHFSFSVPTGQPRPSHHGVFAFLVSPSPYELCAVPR
# Sequence of N-terminal Xaa-Pro-Lys N-methyltransferase 1 (Homo sapiens) (Q9BV86 whole entry, looked up): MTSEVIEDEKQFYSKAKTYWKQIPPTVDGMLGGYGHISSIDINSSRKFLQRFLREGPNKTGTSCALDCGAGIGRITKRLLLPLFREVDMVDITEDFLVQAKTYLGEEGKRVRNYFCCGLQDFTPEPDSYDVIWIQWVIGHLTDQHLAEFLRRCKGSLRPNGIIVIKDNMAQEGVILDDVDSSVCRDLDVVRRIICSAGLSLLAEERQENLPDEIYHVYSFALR
# Sequence of Catechol O-methyltransferase (Homo sapiens) (P21964 whole entry, looked up): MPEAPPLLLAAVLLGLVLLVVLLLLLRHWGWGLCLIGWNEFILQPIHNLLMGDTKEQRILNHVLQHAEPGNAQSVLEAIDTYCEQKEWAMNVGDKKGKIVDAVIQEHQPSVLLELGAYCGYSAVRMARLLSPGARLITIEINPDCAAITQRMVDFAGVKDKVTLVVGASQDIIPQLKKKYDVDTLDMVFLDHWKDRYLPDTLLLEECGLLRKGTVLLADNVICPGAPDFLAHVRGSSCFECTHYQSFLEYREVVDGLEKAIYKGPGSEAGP
smiles,measurement,setting,value
CCNC(=O)Nc1ccc2ncc(Nc3ccc(C)cc3)nc2n1,Potency,[1],inactive
same,Potency,[2],inactive
same,Potency,[3],inactive
same,Potency,[4],inactive
C[C@@H](Oc1cc(-n2cnc3ccc(CN4CCN(C)CC4)cc32)sc1C(N)=O)c1ccccc1C(F)(F)F,Potency,[5],inactive
same,Potency,[3],29.5 nM (active)
same,Potency,[4],41.7 nM (active)
CC(C)CC(=O)Nc1n[nH]c2c1CN(C(=O)C1CCN(C)CC1)C2(C)C,Potency,[1],inactive
same,Potency,[2],inactive
same,Potency,[3],129 nM (active) and 662 nM (active)
O=C(Nc1cc(C(F)(F)F)cc(C(F)(F)F)c1)c1cc(Cl)ccc1O,Potency,[5],inactive
same,Potency,[3],3.25 µM (active) and 2.63 µM (active)
same,Potency,[4],2.3 µM (active) and 2.95 µM (active)
NCC(=O)Nc1ccc(-n2nc(C(F)(F)F)cc2-c2ccc3c(ccc4ccccc43)c2)cc1,Potency,[1],15.1 µM (active)
same,Potency,[2],4.77 µM (active)
same,Potency,[3],1.15 µM (active) and 1.48 µM (active)
same,Potency,[4],4.09 µM (active) and 2.09 µM (active)
OCCCNc1cc(-c2ccnc(Nc3cccc(Cl)c3)n2)ccn1,Potency,[1],13.5 µM (active)
same,Potency,[2],10.7 µM (active)
same,Potency,[6],22.4 µM (active)
same,Potency,[3],29 nM (active) and 52.5 nM (active)
same,Potency,[4],51.7 nM (active) and 33.2 nM (active)
same,activity,[7],-80.2%
same,Potency,[8],10.8 µM (active)
COCCn1c2c([n+](Cc3cnccn3)c1C)C(=O)c1ccccc1C2=O,Potency,[5],inactive
same,Potency,[3],4.2 nM (active)
same,Potency,[4],5.9 nM (active)
O=C1CCC[C@@H]2[C@H]3CCC[N+]4([O-])CCC[C@@H](CN12)[C@@H]34 (stereo not given in full),Potency,[5],inactive
same,Potency,[3],inactive
same,Potency,[4],inactive
